Only a selection was taken, and hits are over-represented in it overall.
NPR1 activator = GC-A (human) enzyme activation; P16066; HEK293 GC-A cells, cGMP TR-FRET, EC30 ANP; 0% at EC30 ANP, 100% saturating ANP; activation, % at 10 µM; 370,000 compounds, 0.14% hits; in the data active means activation above about 40%
HDAC3 inhib = human HDAC3 inhibition | recombinant HDAC3, fluorogenic peptide/trypsin coupled, fluorescence | inhibition, % at 8.3 µM | 320,000 compounds, 0.15% hits | AID 2718; in the data active means inhibition above about 26%, passing the limit was not always enough; inconclusive means no clear call, values can overlap the other calls
Target sequence (O15379 whole entry, looked up): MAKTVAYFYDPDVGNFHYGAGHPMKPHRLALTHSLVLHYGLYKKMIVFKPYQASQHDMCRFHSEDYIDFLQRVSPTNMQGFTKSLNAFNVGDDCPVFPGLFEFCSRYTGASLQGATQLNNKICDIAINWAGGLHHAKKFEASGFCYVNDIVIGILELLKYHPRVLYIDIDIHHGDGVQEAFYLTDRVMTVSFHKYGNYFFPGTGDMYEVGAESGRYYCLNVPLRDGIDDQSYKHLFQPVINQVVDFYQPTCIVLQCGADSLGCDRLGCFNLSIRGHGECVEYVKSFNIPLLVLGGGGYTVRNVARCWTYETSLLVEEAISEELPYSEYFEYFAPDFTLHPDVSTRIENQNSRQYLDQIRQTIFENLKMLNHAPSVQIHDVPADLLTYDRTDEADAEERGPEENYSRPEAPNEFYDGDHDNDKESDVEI
ALR H2O2 inh = blocks human ALR sulfhydryl oxidase activity; 290,000 compounds, 3.8% hits; purified ALR, DTT oxidation, H2O2 HRP-luminol luminescence; inhibition, % (test concentration not listed);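 active means mean replicate inhibition above about 79%, with every replicate also reaching it, limit read from the data; inconclusive means only one of the two criteria met; inactive means mean below limit and not every replicate reaching it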
Target sequence (P55789 whole entry, looked up): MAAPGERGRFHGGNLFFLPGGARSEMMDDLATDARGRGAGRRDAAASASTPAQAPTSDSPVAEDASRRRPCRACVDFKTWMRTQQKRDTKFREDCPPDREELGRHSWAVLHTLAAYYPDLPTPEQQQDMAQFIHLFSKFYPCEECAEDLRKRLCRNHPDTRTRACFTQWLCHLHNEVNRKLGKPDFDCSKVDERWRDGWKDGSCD
NPR2 activator = GC-B (human) receptor activation | P20594 | HEK293-GC-B cells, CNP EC30, cGMP TR-FRET; 0% at EC30 CNP, 100% saturating CNP | activation, % at 10 µM | 370,000 compounds, 0.11% hits | AID 1920062;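 active means activation at 10 µM reaching about 35% in either raw or pattern-adjusted values, limit read from the data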
Each line names hits and unclear results; the compound was inactive in the other large screens.

O=C1NN(c2ccccc2)C(=O)/C1=C/c1ccc(-c2ccc(C(=O)O)cc2)o1	ALR H2O2 inh 99
O=C(NCN1CCN(c2ccccc2)CC1)c1cnccn1	ALR H2O2 inh 97.7
COc1ccc(C(=O)c2[nH]c(N)c(C(=O)NCCc3c[nH]c4ccccc34)c2-c2ccc(Br)cc2)cc1	none (no result: HDAC3 inhib, ALR H2O2 inh)
COc1cccc(NC(=O)CSc2ccccn2)c1	ALR H2O2 inh 89.9
O=C(Nc1ccccc1C(=O)N/N=C/c1ccc(F)cc1)c1ccccc1Br	none (no result: ALR H2O2 inh)
CC(C)c1ccc(NC2CCCN(C(=O)c3cnc4ccccn4c3=O)C2)cc1 (stereo not given)	ALR H2O2 inh 95
CCC(=O)/C=C1/Sc2ccc(OC)cc2N1CCO	none
O=C(CNC1CCCCCC1)Nc1ccc(N2CCCC2)cc1	ALR H2O2 inh 94 (no result: NPR1 activator, NPR2 activator)
CC1CCN(CCCn2c(=S)[nH]c3ccc(N4CCOCC4)cc3c2=O)CC1	ALR H2O2 inh 85.3
C[C@H]1C(=O)N2[C@@H](C[C@]3(c4c[nH]c5ccccc45)c4ccccc4N(S(=O)(=O)c4ccccc4)[C@H]23)C(=O)N1C	none (no result: HDAC3 inhib, ALR H2O2 inh)
CC(C)CN1C(=O)/C(=C/c2cccs2)NC1=S	ALR H2O2 inh 99
Cc1ccc(-c2nc(CS(=O)(=O)CC(=O)NCCN3CCOCC3)c(C)o2)cc1	none
Cc1cccc(N2CCN(C(=O)c3cc4cc(F)ccc4[nH]3)CC2)c1C	none (no result: NPR1 activator, ALR H2O2 inh, NPR2 activator)
Cn1cccc1/C=N/n1c(-c2ccco2)n[nH]c1=S	none
NNC(=O)c1cc2sccc2s1	ALR H2O2 inh 98
CSc1nc(Cl)cc(Nc2ccc(O)cc2)n1	ALR H2O2 inh 99.2
Cc1ccccc1N=Nc1c(N)n[nH]c1N	ALR H2O2 inh 93
CN(CC(=O)Nc1ccccc1Cl)C(=O)CSc1nc2ccccc2s1	ALR H2O2 inh 84.7
COc1ccc([C@@H]2CC(=O)c3c(O)cc(O)cc3O2)cc1O	none
CCOC(=O)C1CCCN(Cc2ccc(OCC)cc2)C1 (stereo not given)	none
C#CCN1C(=O)S/C(=C\c2ccc(-c3ccc(C(=O)O)cc3C)o2)C1=O	ALR H2O2 inh 90.0
O=C(CSc1nc(=O)[nH]c2c1CCCC2)Nc1cc(C(F)(F)F)cc(C(F)(F)F)c1	none
Cc1ccc(-c2nc(CS(=O)CC(=O)NCCN3CCCC3)c(C)o2)cc1 (stereo not given)	ALR H2O2 inh 98.8
Cc1n[nH]c(=O)c2c(NC(=O)CSc3ccc(Br)cc3)oc(C)c12	none
Cn1ncc2c(Nc3ccc(O)cc3)nc(Cl)nc21	ALR H2O2 inh 91
CC(OC(=O)COc1ccccc1[N+](=O)[O-])C(=O)Nc1ccc(N2CCOCC2)cc1 (stereo not given)	ALR H2O2 inh 76
CC(C)(C)c1[nH]c2ccccc2c1/C=N/O	ALR H2O2 inh 98.8
CCOC(=O)c1c(C)c(C(=O)N2CCN(C(=O)c3ccco3)CC2)c(C)n1C	none
O=S(=O)(c1cccc(-c2csc(-c3cccnc3)n2)c1)N1CCOCC1	ALR H2O2 inh 99
CN(C)c1ccc(-c2nc3cc(N)ccc3o2)cc1	ALR H2O2 inh 99
COC(=O)c1ccc(C(=O)N2CCCC(Nc3ccc(C(C)C)cc3)C2)cc1 (stereo not given)	ALR H2O2 inh 98
Cc1sc2ncn(CC(=O)N3CCN(c4ccccn4)CC3)c(=O)c2c1S(=O)(=O)N1CCC(C)CC1	none
COc1ccc(CNC(=S)Nc2ccc3nc(N4CCN(C)CC4)cc(C)c3c2)cc1	none
Cc1cc(C)nc(SC2=CS(=O)(=O)c3ccccc32)n1	none
O=C(O)CCN1c2ccccc2Sc2ccccc21	ALR H2O2 inh 82
O=C1C2C3CC(C(Br)C3Br)C2C(=O)N1c1nccs1 (stereo not given)	none
CN(C)S(=O)(=O)c1cccc(NC(=O)CSc2nc3c(cc2C#N)C(=O)CC(C)(C)C3)c1	ALR H2O2 inh 98
COC(=O)[C@]12C[C@H](CC(=O)NCc3cccs3)C(=O)N(Cc3ccc4c(c3)OCO4)C1=C[C@H](C(C)(C)C)O[C@@H]2C	none (no result: HDAC3 inhib, ALR H2O2 inh)
O=C(NC1CCC1)c1ccc(C#Cc2cccc(F)c2)nc1	none (no result: HDAC3 inhib, ALR H2O2 inh)
Nn1c(SCc2cccc3ccccc23)nnc1-c1ccco1	ALR H2O2 inh 99.1
Cc1nnc(SCC(=O)N(C)CC(=O)Nc2ccccc2Cl)s1	none
CCOCCCNc1ncnc2c1nc1n2CCCC1	none
CCOC(=O)c1c(Cc2ccccc2)c[nH]c1C	ALR H2O2 inh 95.0
COc1cc(C2Nc3cccc4cccc(c34)N2)ccc1O	none
CCn1c(-c2ccccc2)csc1=Nc1ccc(O)cc1	ALR H2O2 inh 98.9
O=C(NCC(c1cccnc1)N1CCN(c2ccc(F)cc2)CC1)c1ccco1 (stereo not given)	ALR H2O2 inh 92.4
COc1ccc2cc(/C=N/NC(=O)CSCc3ccc([N+](=O)[O-])cc3)c(Cl)nc2c1	ALR H2O2 inh 99.1
Nc1n[nH]c(N)c1N=Nc1ccccc1	ALR H2O2 inh 95
CCOC(=O)c1ccccc1NC(=O)Cn1c(=O)n(Cc2ccccc2)c(=O)c2c(C)c(C)sc21	none
COCCNC(=O)C/C(C)=N/NC(=O)C(=O)NC1CCCCC1	none
O=C(c1ccc2[nH]ccc2c1)N1CCCC(Nc2ccccc2)C1 (stereo not given)	ALR H2O2 inh 99 (no result: HDAC3 inhib)
Cc1ccc(C2(C)NC(=O)N(CC(=O)Nc3cc(S(=O)(=O)N4CCCCC4)ccc3OC(C)C)C2=O)cc1 (stereo not given)	none
CC(=O)Nc1cc(-c2ccc(F)cc2)cn2c(-c3ccc(S(C)(=O)=O)cc3)cnc12	none (no result: HDAC3 inhib, ALR H2O2 inh)
O=C(CSc1nc(NS(=O)(=O)c2ccccc2)cc(=O)[nH]1)Nc1ccccc1Cl	none (no result: HDAC3 inhib, ALR H2O2 inh)
O=C1NCCCc2c1oc1ccc(O)cc21	ALR H2O2 inh 99.0
COC(=O)[C@H](CC(C)C)N1Cc2nnn(Cc3ccc(C)cc3)c2-c2cc(F)ccc2S1(=O)=O	none (no result: HDAC3 inhib, ALR H2O2 inh)
CCSc1nnc(NC(=O)CSc2sc3c(O)cc(=O)[nH]c3c2C#N)s1	none
Cc1cccc(C(=O)N2CCCC(N3CCN(c4ccc(F)cc4)CC3)C2)n1 (stereo not given)	ALR H2O2 inh 99
Nc1ccc(-c2nc3ccc(N)cc3[nH]2)cc1	ALR H2O2 inh 98.5
O=C(NCc1n[nH]c(=S)n1-c1ccccc1)c1ccc(S(=O)(=O)N2CCOCC2)cc1	ALR H2O2 inh 91
CCOC(=O)C1CCN(c2c(N3CCN(Cc4ccccc4)CC3)c(=O)c2=O)CC1	none
O=C1c2c(O)cc(O)cc2O[C@H](c2ccc(O)c(O)c2)[C@@H]1O	ALR H2O2 inh 98.7 (no result: NPR1 activator, NPR2 activator)
Cc1cc(Nc2nc3ccccc3nc2Cl)n(-c2ccccc2C)n1	none
CCOC(=O)C(Cc1ccccc1)C(=O)Nc1ccc(N(CC)CC)cc1 (stereo not given)	ALR H2O2 inh 99
Cn1c(=NC(=O)CCS(=O)(=O)c2ccccc2)sc2cc(F)ccc21	NPR1 activator 62 (no result: ALR H2O2 inh)
COc1ccc(-n2c(=S)[nH]c3c(oc4ccccc43)c2=O)cc1	ALR H2O2 inh 92.6
CCN1/C(=C/C=C/c2sc3ccccc3[n+]2CC)Sc2ccccc21	ALR H2O2 inh 100 (no result: NPR1 activator, NPR2 activator)
Cc1occc1C(=O)N1CCCC(Nc2ccc(C(C)C)cc2)C1 (stereo not given)	ALR H2O2 inh 99
Cc1cc(NC(=O)CCC(=O)N(Cc2ccco2)C2(C(=O)NC3CCCCC3)CCCC(C)C2)no1 (stereo not given)	none (no result: ALR H2O2 inh)
O=C(Nc1ccccc1N1CCCC1)c1ccccc1F	ALR H2O2 inh 98
CN(C)C(=O)N1CCN(C(=O)[C@H]2O[C@@H](n3ccc(N)nc3=O)[C@H](O)[C@@H]2O)CC1	none (no result: HDAC3 inhib, ALR H2O2 inh)
O=C(NC(=S)Nc1cc([N+](=O)[O-])ccc1O)c1cccnc1	none
